Most compounds without a hit are left out; they make up all but 8.1% or so of the library.
ClpP mod = qHTS Assay for Activators of ClpP; Potency, µM (top dose mostly 57.5 µM); purified B. subtilis ClpP, FRET peptide cleavage, 20 min; AID 651965, 2013; 1.9% of 340,000 active; active means well fitted falling curve with a large enough effect; inconclusive means small, poorly fitted or top-dose-only effect; inactive means no such curve, though single readings can be large or run the other way; further: the source files actives as falling curves though it sought activators and does not explain the sign; nearly all actives have a fitted effect of over 65% in size
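Buffer: 100 mM Tris/HCl pH8, 100 mM KCl, 0.05% low protease BSA, 2.5% glycerol, 0.01% Tween-20. ClpP 10 microg/mL final; 20 min RT; delta FRET normalized to ADEP and DMSO controls.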
Epigenetic derep = derepresses silenced GFP reporter in murine cells | murine LDR cells, GFP reporter derepression, 30 h | Potency, µM (titrated, usually from 53.9 µM), actives largely listed as activators | 0.2% of 280,000 active | AID 1865; further: nearly all actives have a fitted effect of over 60% in size
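Reporter derepression read as number of fluorescent GFP-positive objects, 20-120 um in size, counted by laser-scanning cytometer. Mouse LDR line with an epigenetically silenced CMV-GFP locus; compound incubation 30 h, 37 C.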
PINK1 modulator = modulators of PINK1 expression | PINK1 immunofluorescence, high-content cytometry, 24 h | Potency, µM (titrated, usually from 76.6 µM), hits mostly activators | 0.2% of 410,000 active; active means well fitted activation curve with a large enough effect; inconclusive means small, poorly fitted or top-dose-only effect; cell line not stated here; further: nearly all actives have a fitted effect of over 65% in size
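Fluorescence from anti-PINK1 antibody, together with nuclear and cell stains, was scanned on a laser-scanning cytometer. Before staining, stable-line cells were incubated 24 hours with compounds at 5 concentrations; primary antibody 12 h at 10 degrees C.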
Sfp inh = Sfp phosphopantetheinyl transferase inhibition; Biochemical Sfp PPTase activity, qHTS; 3.5% of 310,000 active; Potency, µM, hits mostly inhibitors; Q9F4F7;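 further: the enzyme is Sfp with the accession as filed and its product quenches rhodamine fluorescence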
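With Hepes-Na pH 7.6 buffer containing 10 mM MgCl2, Sfp (15 nM) modified BHQ-2-YbbR (12.5 uM) using rhodamine-CoA (5 uM). Two reads 30 minutes apart at 525/598 nm yielded each well's rate.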
VP16 counter = inhibits Gal4-VP16 luciferase reporter, ROR gamma counter-screen. Potency, µM (doses to about 53.6 µM), hits mostly inhibitors. AID 2546. 3.5% of 310,000 active. Drosophila S2 Gal4-VP16 UAS-luciferase, luminescence, 20 h;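 further: Gal4-VP16 expression switched on by copper sulfate through the metallothionein promoter; nearly all actives have a fitted effect of over 50% in size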
RORg inh = blocks mouse ROR gamma transcriptional activity; P51450; Drosophila S2 Gal4-RORgamma UAS-luciferase reporter, 20 h; Potency, µM (highest dose often 53.6 µM), usual class: inhibitors; 5.4% of 310,000 active; AID 2551; further: nearly all actives have a fitted effect of over 60% in size
Target sequence (P51450 whole entry, looked up, the tested form may be a part): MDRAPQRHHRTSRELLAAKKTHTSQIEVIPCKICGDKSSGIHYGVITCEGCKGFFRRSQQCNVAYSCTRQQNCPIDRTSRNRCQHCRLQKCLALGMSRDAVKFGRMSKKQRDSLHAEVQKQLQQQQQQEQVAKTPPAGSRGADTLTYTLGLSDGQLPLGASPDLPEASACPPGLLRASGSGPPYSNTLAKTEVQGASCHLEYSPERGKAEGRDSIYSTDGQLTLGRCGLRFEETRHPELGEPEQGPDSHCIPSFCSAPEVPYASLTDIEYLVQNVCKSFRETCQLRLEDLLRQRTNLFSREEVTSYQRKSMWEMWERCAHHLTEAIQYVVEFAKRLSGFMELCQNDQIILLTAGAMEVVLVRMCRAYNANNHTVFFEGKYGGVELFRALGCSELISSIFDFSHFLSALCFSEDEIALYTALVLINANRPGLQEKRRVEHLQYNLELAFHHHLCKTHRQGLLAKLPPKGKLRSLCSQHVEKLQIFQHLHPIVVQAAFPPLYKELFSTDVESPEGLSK
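ROR gamma transcriptional activity was tracked as Gal4-UAS luciferase output in stably transfected Drosophila Schneider cells, with compound added 1 hr before 700 uM copper sulfate induction and a 20 hr ambient-temperature incubation.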
Large screens that a line does not name were inactive. Unless noted, the call rests on the fitted dose curve; in most records, active means well fitted curve in the direction sought with a large enough effect; inconclusive means small, poorly fitted or top-dose-only effect, or another doubt; inactive means no such curve, though single readings can be large; an effect the other way counts as inactive or inconclusive.

COc1ccc2c(Sc3ccccc3)c(C(=O)NCc3ccc(OC(C)C)cc3)[nH]c2c1	none (no result: Sfp inh, VP16 counter, RORg inh)
CC(C)=CCC/C(C)=C/CO/N=C1/[C@H]2O[C@@H]2[C@@H](O)[C@H]2[C@H]1CCn1c(=O)n(-c3ccccc3)c(=O)n12	none (no result: ClpP mod, PINK1 modulator)
CCOc1ccc(-c2cc(C(=O)NCCCN3CCOCC3)c3ccccc3n2)cc1	none (no result: Epigenetic derep)
CN1CCCC(CNC(=O)c2cnn(-c3ncc4c(n3)-c3ccccc3CC4)c2C2CC2)C1 (stereo not drawn)	none (no result: ClpP mod, Epigenetic derep, Sfp inh, VP16 counter, RORg inh)
CC(Oc1ccc(F)cc1)C(=O)Nc1cccc(-c2nn[nH]n2)c1 (stereo not drawn)	Sfp inh 31.6µM (no result: Epigenetic derep, VP16 counter, RORg inh)
S=c1[nH]nc(-c2cccc(Cl)c2)n1Cc1ccccc1	VP16 counter 2.5µM, RORg inh 2.5µM
O=C(NCCCN1CCCC1=O)c1cc(-c2ccc(F)cc2)nc2ccccc12	ClpP mod 8.9µM (no result: Epigenetic derep, Sfp inh, VP16 counter, RORg inh)
CCOC(=O)C1CCN(S(=O)(=O)c2ccc(OCC(=O)OC)cc2)CC1	none (no result: PINK1 modulator)
c1ccc2c(c1)NC(c1ccncc1)n1c-2nc2ccccc21 (stereo not drawn)	ClpP mod 28µM
Cc1ccc(C(=O)Nc2cccc(-c3nc(CNC(=O)C4(C)CC4)c(C)o3)c2)s1	none (no result: ClpP mod, Epigenetic derep, Sfp inh, VP16 counter, RORg inh)
CC(=NNc1nc2ccccc2s1)c1ncccn1	none (no result: Epigenetic derep, Sfp inh, VP16 counter, RORg inh)
CCc1cc(C(=O)Nc2cnn(Cc3ccccc3C)c2)no1	none (no result: Sfp inh, VP16 counter, RORg inh)
CC(Oc1ccccc1)C(=O)NNC(=O)c1ccccn1 (stereo not drawn)	VP16 counter inconclusive, RORg inh 7.9µM
Cc1ccc(NCCC(=O)c2cccc([N+](=O)[O-])c2)c(C)c1	VP16 counter inconclusive, RORg inh 10µM
COc1ccc2c(c1)nc(SCC(=O)c1cccs1)n2C	Sfp inh 89µM, RORg inh inconclusive
COc1ccc(-c2nc3ccccc3n3c(-c4ccccc4)c4c(=O)n(C)c(=O)n(C)c4c23)cc1OC	none (no result: Sfp inh, VP16 counter, RORg inh)
COc1ccc(N2CC(C(=O)Nc3nnc(SCC(=O)NCc4ccco4)s3)CC2=O)cc1 (stereo not drawn)	Sfp inh 50.1µM (no result: Epigenetic derep)
O=C(NCc1ccccc1)c1ccc2c(c1)CCN2S(=O)(=O)c1ccc(Cl)cc1	none (no result: Sfp inh, VP16 counter, RORg inh)
CN(C)c1ccc(CCC2C=Cc3ccccc32)cc1 (stereo not drawn)	none (no result: Epigenetic derep, PINK1 modulator, Sfp inh, VP16 counter, RORg inh)
COc1ccc(OC(C)C(=O)Nc2ccc([N+](=O)[O-])cc2)cc1 (stereo not drawn)	RORg inh inconclusive (no result: ClpP mod)
COc1ccc(/C=C/c2ccc3cccc(O)c3n2)c(OC)c1OC	Sfp inh inconclusive, VP16 counter inconclusive, RORg inh 3.2µM (no result: Epigenetic derep)
CCn1cc(C(=O)OCC(=O)Nc2cccc(Cl)c2C)c(=O)c2ccc(C)nc21	none (no result: Sfp inh, VP16 counter, RORg inh)
COc1ccc(Cc2n[nH]c(=S)n2N)cc1OC	Sfp inh 20µM
COc1nc(-c2ccccc2)ccc1-c1noc(-c2ccco2)n1	ClpP mod 32µM, Sfp inh inconclusive, VP16 counter inconclusive, RORg inh inconclusive
CCc1ccc(NC(=O)C(C)OC(=O)c2ccc(NS(=O)(=O)c3ccc(C)c([N+](=O)[O-])c3)cc2)cc1 (stereo not drawn)	PINK1 modulator 44.7µM, RORg inh inconclusive
C/C(=N\NC(=O)CSCc1ccccc1Cl)c1cc(O)ccc1O	Sfp inh inconclusive, VP16 counter 11µM, RORg inh 5µM
COC(=O)c1cc2n3ccccc3c(C)c(-c3ccccc3)c-2c1C(=O)OC	ClpP mod 32µM
CCOC(=O)c1c(C)[nH]c(C)c1S(=O)(=O)NCC(=O)Nc1cccc(C(F)(F)F)c1	none (no result: Sfp inh, VP16 counter, RORg inh)
O=C(CC1SC(N2CCCC2)=NC1=O)Nc1ccc(C(=O)N2CCN(c3cccc(Cl)c3)CC2)cc1 (stereo not drawn)	ClpP mod 31.6µM (no result: Epigenetic derep, Sfp inh, VP16 counter, RORg inh)
O=C(Nc1nc(-c2ccccn2)cs1)c1ccc2c(c1)OCCO2	VP16 counter 10µM, RORg inh 3.16µM
CCN(CC(=O)Nc1ccccc1C(=O)Nc1ccccc1)Cc1nc2ccccc2c(=O)[nH]1	VP16 counter inconclusive, RORg inh 3.5µM (no result: ClpP mod)
O=C(CSc1nnc(-c2cccnc2)n1Cc1ccco1)c1ccc(Br)cc1	none (no result: PINK1 modulator)
CC(=O)Nc1ccc2nc(CN3CCN(Cc4ccc(F)cc4)C(CCO)C3)ccc2c1 (stereo not drawn)	ClpP mod inconclusive, Sfp inh 79µM
C=CCn1c(CCC(O)COCCC)n[nH]c1=S (stereo not drawn)	none (no result: ClpP mod)

Screens as filed in PubChem.
